{
  "source": "PubChem BioAssay (NCATS)",
  "note": "Values joined by “and” are separate entries in the source; they are usually repeats but may differ in a detail not shown here. Identical values can stand only once. Inconclusive results are not listed. Unmarked numbers belong to inactive results. Active and inactive are the calls of the source. The call rests on the fitted dose curve; in most records, active means well fitted curve in either direction with a large enough effect (not every such curve was filed as active); inconclusive means small, poorly fitted or top-dose-only effect, or another doubt; inactive means flat fitted curve, though single readings scatter. Peptide text beside a SMILES is read from it. On the % scale 0 is the no-effect control and ±100 the full control effect.",
  "data": [
    {"assay": "NFAT Signaling Pathway (AID 444)", "conditions": "Jurkat NFAT-bla M1, carbachol, beta-lactamase ratio, 5 h; at 7.69 µM (top of the series)", "excerpt": "(§1) NCGC Assay Overview: The nuclear factor of activated T cells (NFAT) family of transcription factors has been found primarily in most immune system cells and some other non-immune cells. NFAT plays the immunomodulatory role, primarily in T-cell activation and differentiation. NFAT target genes are also involved in the regulation of apoptosis and differentiation in non-immune cell types. The NFAT sequence was engineered to the upstream of the ?-lactamase reporter gene and transfected into Jurkat cells with co-transfection of muscarinic receptor1 [provided by Invitrogen Corp]. When an extracellular stimulus, such as carbachol, binds to the GPCR M1 receptor, it stimulates a signaling cascade that activates NFAT response element and ?-lactamase expression by phosphorylating the NFAT binding protein. This cell based ?-lactamase reporter gene assay can accurately monitor any changes occurring along the NFAT pathway, and can be used for screening small molecule inhibitor or activator upon activation by carbachol EC50 concentration. A small molecular library were screened in a titration series resulting in AC50s (can be either IC50s or EC50s).\n(§2) NCGC Assay Protocol Summary: The cells were prepared in RPMI 1640 medium containing 0.1% dialyzed FBS and 25 mM HEPES at 1.6 x 10^6cell/ml. The assay was performed in 1536-well plate format as follows: 5 ul of cell preparation 23 nl of compounds 1ul of carbachol (final concentration 1 uM) Briefly centrifuge the plates and incubate at 37 °C for 5 hours 1 ul of CCF4 dye mixture Incubate the plates at RT for 1 hour Read the plate in EnVision plate reader (Ex= 405nm, and Em1=460nm and Em2=530nm). The %Activity was determined from the ratio of 460nm/530nm. Data normalization and AC50 calculations were accomplished using GeneData software.", "units": {"activity change, negative = inhibition": "%"}, "values": [
      {"smiles": "O=C(O)CCC(=O)C(=O)O", "activity change, negative = inhibition": 15.2}
    ]},
    {"assay": "NFAT Signaling Pathway (AID 444)", "conditions": "Jurkat NFAT-bla M1, carbachol, beta-lactamase ratio, 5 h; at 17.2 µM (top of the series)", "excerpt": "as §1, §2", "values": [
      {"smiles": "CC[N+](C)(C)Cc1ccccc1Br", "activity change, negative = inhibition": "-8.6%"},
      {"smiles": "CC(=O)N[C@@H](CC(=O)O)C(=O)N[C@@H](CCC(=O)O)C(=O)O", "note": "(Ac-Asp-Glu-OH)", "activity change, negative = inhibition": "-12.3%"},
      {"smiles": "CC1(C)S[C@@H]2[C@H](NC(=O)[C@@H](NC(=O)N3CCNC3=O)c3ccccc3)C(=O)N2[C@H]1C(=O)O", "activity change, negative = inhibition": "-13.7%"},
      {"smiles": "CC(C)N=c1cc2n(-c3ccc(Cl)cc3)c3ccccc3nc-2cc1Nc1ccc(Cl)cc1", "activity change, negative = inhibition": "-120% (active)"},
      {"smiles": "Cc1cc(C(=O)NNCc2ccccc2)no1", "activity change, negative = inhibition": "11.8%"},
      {"smiles": "CCCC(=O)O[C@]1(C(=O)COC(C)=O)CC[C@H]2[C@@H]3C[C@H](F)C4=CC(=O)C=C[C@]4(C)[C@@]3(F)[C@@H](O)C[C@@]21C", "activity change, negative = inhibition": "-29.7%"},
      {"smiles": "CCOc1ccc2c(c1)C(C)=CC(C)(C)N2", "activity change, negative = inhibition": "4.3%"},
      {"smiles": "Nc1c(Br)cc(Br)cc1CNC1CCC(O)CC1", "note": "(configuration not stated)", "activity change, negative = inhibition": "0.0265%"},
      {"smiles": "CCCC(=O)Nc1ncnc2c1ncn2[C@@H]1O[C@@H]2COP(=O)(O)O[C@H]2[C@H]1OC(=O)CCC", "activity change, negative = inhibition": "-26.8%"},
      {"smiles": "CC1(C)S[C@@H]2[C@H](NC(=O)Cc3ccccc3)C(=O)N2[C@H]1C(=O)O", "activity change, negative = inhibition": "-9.19% and 5.43%"},
      {"smiles": "Cc1onc(-c2ccccc2)c1C(=O)N[C@@H]1C(=O)N2[C@@H]1SC(C)(C)[C@@H]2C(=O)O", "activity change, negative = inhibition": "24.2%"},
      {"smiles": "Cc1c(C)c2c(c(C)c1O)CC[C@@](C)(CCC[C@@H](C)CCC[C@@H](C)CCCC(C)C)O2", "activity change, negative = inhibition": "-1.66%"},
      {"smiles": "C[C@]12C=CC(=O)C=C1CC[C@@H]1[C@@H]2[C@@H](O)C[C@@]2(C)[C@H]1CC[C@]2(O)C(=O)COC(=O)CCC(=O)O", "activity change, negative = inhibition": "20.1%"}
    ]},
    {"assay": "NFAT Signaling Pathway (AID 444)", "conditions": "Jurkat NFAT-bla M1, carbachol, beta-lactamase ratio, 5 h; at 38 µM (top of the series)", "excerpt": "as §1, §2", "units": {"activity change, negative = inhibition": "%"}, "values": [
      {"smiles": "CC[N+](C)(C)Cc1ccccc1Br", "activity change, negative = inhibition": -11},
      {"smiles": "COc1ccc(CCNC[C@H](O)c2ccc(O)cc2)cc1OC", "activity change, negative = inhibition": -28.1},
      {"smiles": "CN=C(NC#N)Nc1ccc(C2=NNC(=O)C[C@@H]2C)cc1", "activity change, negative = inhibition": -1.21}
    ]}
  ]
}
